Screening data (PubChem)
mHTT-CaM PPI inh: mutant huntingtin-calmodulin interaction inhibitors – biochemical, AlphaScreen, primary screen; inhibition, % at 15 µM; AlphaScreen His-mHTT/GST-CaM binding, luminescence; P42858; 3.6% of 190,000 active;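 also: 0% = both proteins with DMSO and 100% = one protein alone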
Pf apPOL inh: Pf-apPOL inhibitors, biochemical, fluorescence; Plasmodium falciparum apicoplast DNA polymerase (apPOL); Recombinant Pf-apPOL, molecular beacon fluorescence, 1.5 h; 0.25% of 210,000 active; inhibition, % at 10 µM
Numbers without * were called inactive; x = no result shown; ! = a repeat was not active. In the library only some 3.5% were active in any assay of this set; here they are far more common. Rule as the data show it: active = inhibition above about 50%; inactive = the rest.

SMILES | mHTT-CaM PPI inh | Pf apPOL inh
COc1cc(OC)c2c(-c3ccccc3)cc(=O)oc2c1C(CCN1CCOCC1)c1ccc(N(C)C)cc1 (stereo unspecified) | 94* | -6
CCCN1CCC(=O)N([C@H](COc2ccccc2)c2ccccc2)CC1 | 22 | -9
Cc1ccc2c(Nc3ccc(C)c(F)c3)c(-c3nc(C)no3)cnc2n1 | 11 | -2
COc1ccc(-c2[nH]c(=O)[nH]c2-c2ccccc2)cc1 | 32 | -5
CC(=O)c1ccc(NS(=O)(=O)c2ccc(N/C=C/C(=O)c3cccs3)cc2)cc1 | 2 | 60*
COc1ccccc1N1CCN(C2CCN(CC3CC4C=CC3C4)CC2)CC1 (stereo unspecified) | 1 | 4
COc1cc([N+](=O)[O-])ccc1NC(=O)c1cccnc1 | 6 | -7
COCCCNC(=O)c1cc(Br)c(C)c(C)c1C | -3 | 0
COc1ccc(CNC(=O)C2CCCN(S(=O)(=O)N3CCC(C)CC3)C2)c(OC)c1 (stereo unspecified) | 10 | -10
COc1cccc(C(=O)Oc2cc(C)[nH]c(=O)c2[N+](=O)[O-])c1OC | 7 | -8
CCc1nn(-c2ccc(C)cc2)c(CC)c1C(=O)N1CCN(CC)CC1 | 16 | -2
CCc1ccc(C(=O)N2CC3CN(S(=O)(=O)c4cccc(C)c4)CC(C2)O3)cc1 | 65* | -1
COc1ccc(-c2nnc(C)c(NC3CCCC3)n2)cc1 | 52* | -12
Cc1cccc(CNC(=O)c2nn(C)c3c2CN(C(=O)c2ccc(Cl)cc2)CC3)c1 | 64* | -1
Fc1ccc(C2=Nc3ccc(F)cc3NC(c3ccccc3)=N2)cc1 | 7 | -3
Cc1ccc(NC(=O)C2CCCN(c3cnn(C)c(=O)c3)C2)cc1C (stereo unspecified) | 1 | -3
O=c1[nH]c(N2CCN(c3ccccc3)CC2)nc2c(-c3ccccc3F)csc12 | -4 | -2
Oc1ccccc1-c1cc2ccccc2[nH]1 | 42 | -3
CCCCOc1ccc(/C=c2\sc3nc(-c4ccncc4)nn3c2=O)cc1OCC | 1 | 9
Cc1[nH]c2ccccc2c1C(C[N+](=O)[O-])c1ccc2c(c1)OCO2 (stereo unspecified) | 75* | 4
O=C(NC1CC1)C1CCN(C(=O)Nc2cccs2)CC1 | 15 | -4
Cn1c(=O)c([N+](=O)[O-])c(NCc2ccccc2)c2ccccc21 | -1 | 1
NS(=O)(=O)c1ccc(NC(=O)CN2CC(=O)Oc3ccccc32)cc1 | 98* | -166
COc1cc(C2=N/C(=C\c3cccs3)C(=O)O2)cc(OC)c1OC | -4 | -6
COCCNC(=O)NC12CC3CC(CC(C3)C1)C2 | 2 | -6
SMILES | mHTT-CaM PPI inh | Pf apPOL inh
CC1(C)CC(=O)C(C(C2=C(O)CC(C)(C)CC2=O)c2ccccc2)C(=O)C1 (stereo unspecified) | 2 | 2
Cc1cc(C)nc(SC2=CS(=O)(=O)c3ccccc32)n1 | -2 | 25
O=C(CSCc1ccccc1)N1CCN(c2ccc(-c3cccs3)nn2)CC1 | 8 | -21
O=C(CCCOc1ccccc1)N1CCN(c2cccc(Cl)c2)CC1 | 70* | -6
COc1ccc(-c2nnc(N3CCC(C(=O)N(C)Cc4ccco4)CC3)o2)cc1 | 15 | -4
CCCCC[C@H](C)N1C[C@H](COCc2ccccc2)Oc2cc(N3CC[C@H](O)C3)ccc2S1(=O)=O | 96* | -13
CCC1CCCCN1S(=O)(=O)c1cc(C(=O)Nc2ccc(C)c(F)c2)ccc1F (stereo unspecified) | -2 | 1
CC1(CNC(=O)c2cccs2)C2CC3CC(C2)CC1C3 (stereo unspecified) | -20 | -2
COc1ccc(-c2csc(Nc3ccc(NC(C)=O)cc3)n2)cc1OC | 49 | -1
O=[N+]([O-])c1cccc(C2Nc3c(cccc3C(F)(F)F)C3C=CCC32)c1 (stereo unspecified) | 58* | 1
COc1ccc(C(Nc2cccc(C)n2)c2ccc3ccc(C)nc3c2O)cc1C (stereo unspecified) | 89* | -92
COc1cccc(C(Nc2cc(C)ccn2)c2ccc3cccnc3c2O)c1 (stereo unspecified) | 99* | 0
CN=C(Nc1cc(C)c(C)cc1C)SC | x | -6
CCC(Sc1nnnn1-c1ccccc1)C(=O)Nc1nc2ccccc2s1 (stereo unspecified) | 52* | -6
C=CCOc1ccc(/C=C2/SC(=Nc3cccc(C(=O)O)c3)NC2=O)cc1OC | 58* | -5
COCC(=O)Nc1c(-c2ccc(C(F)(F)F)cc2)nc2ccccn12 | 10 | -6
CC(CCc1ccccc1)NC(=O)c1csc(-c2ccncc2)n1 (stereo unspecified) | 79* | -1
COc1ccc(NC(=O)C2CCCN(S(=O)(=O)c3ccc(Br)s3)C2)cc1 (stereo unspecified) | 4 | -4
COc1ccc(-n2nc3c(c2NC(C)=O)CS(=O)(=O)C3)cc1 | 0 | -5
COc1ccc(Cl)cc1N(CC(=O)Nc1cccc([N+](=O)[O-])c1)S(C)(=O)=O | 3 | -3
O=Cc1cc(OCc2ccccc2)ccc1O | 76* | -3
O=C(NCc1cccc(Cl)c1)C1CCc2sc(C(=O)N3CCCC3)cc2C1 (stereo unspecified) | 2 | -4
Cc1c(NC(=O)Cn2cnc3c2c(=O)n(C)c(=O)n3C)c(=O)n(-c2ccccc2)n1C | -2 | -3
COc1ccc(OC)c(NC(=O)c2c(NCc3cccnc3)sc3c2CCCC3)c1 | 69* | -16
COc1ccc(-c2cn3ccn(-c4ccc(F)cc4)c(=O)c3n2)cc1OC | -2 | 3
SMILES | mHTT-CaM PPI inh | Pf apPOL inh
Cc1cccc(N(C)C(=O)CN2C(=O)NC3(CCC(C(C)(C)C)CC3)C2=O)c1 (stereo unspecified) | 1 | -5
COc1cc(C(=O)NCCNC(=O)c2ccncc2)cc(OC)c1OC | -4 | -2
O=C(CN1C(=O)C(c2ccccc2)=NC12CCCCC2)Nc1ccc(F)c(Cl)c1 | 8 | -8
Cc1cc(NC(=O)CSc2nnc(Cc3c(C)[nH]c(=O)[nH]c3=O)o2)no1 | -20 | -2
Cc1ccc(C(c2ccc(C)o2)c2cccc([N+](=O)[O-])c2O)o1 | 79* | -8
O=C1C2=C(Nc3ccccc3SC2c2cccs2)c2ccccc21 (stereo unspecified) | 73* | 6
Cc1[nH]c2ccccc2c1CCNC(=O)/C(=C/c1ccc2c(c1)OCO2)NC(=O)c1ccccc1 | 75* | -8
COc1ccccc1OCC(=O)N(CCc1ccccc1)Cc1ccccn1 | -16 | -9
Cc1ccc(S(=O)(=O)N(CC(=O)NCc2cccnc2)Cc2ccc(Cl)c(Cl)c2)cc1 | 54*! | -4
COCCn1cc2c3c(cccc31)CN(C(=O)Nc1cccc(F)c1)CC2 | 3 | 1
CSC1=NSC2=NC(=O)/C(=C\c3ccc([N+](=O)[O-])o3)C(=N)N12 | 100* | 0
CCCCC(=O)NC(c1ccccc1)c1cc(Cl)c2cccnc2c1O (stereo unspecified) | 22 | 11
O=C(Cn1cccc1)N1CCC(c2nnc(-c3ccco3)s2)CC1 | -8 | 21
COc1ccccc1C1N(c2cc(Cl)ccc2OC)C(=O)C2CCCN21 (stereo unspecified) | 1 | -2
CC1CCCN(CC(O)COCc2ccc(Cl)cc2)C1 (stereo unspecified) | -4 | -4
O=[N+]([O-])c1cc2c(cc1CNc1ccc3c(c1)CCC3)OCO2 | 81* | -7
Fc1ccc(C2C3=C(Nc4ncnn42)c2ccccc2OC3c2cccc(F)c2)cc1 (stereo unspecified) | 27 | -5
